Results reported in PubChem BioAssay (Tox21).
Unmarked numbers belong to inactive results. Results filed as inconclusive are left out. Where a call stands in place of a potency, no number is given. Calls of active or inactive are those of the source. Unless noted, the call rests on the fitted dose curve.

Legend:
[1] = Nuclear factor erythroid 2-related factor 2/antioxidant responsive element (Nrf2/ARE) small molecule agonists: qHTS cell viability counter screen in human keratinocytes (AID 1919968; active means well fitted curve in the direction sought with a large enough effect in the repeat runs; an effect the other way counts as inactive or inconclusive; further: nearly all actives have a fitted effect of over 55% in size; further: potency means the concentration at half of the fitted maximal effect)
Outline: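 HaCaT ARE reporter line, 1,500 cells/well; 5 h settle, 37 C/5% CO2; cpd in DMSO pinned; 23 h exposure; CellTiter-Fluor, 1 h; fluorescence.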

[2] = Nuclear factor erythroid 2-related factor 2/antioxidant responsive element (Nrf2/ARE) small molecule agonists: luciferase reporter gene qHTS assay in human keratinocytes (AID 1919969); further: nearly all actives have a fitted effect of over 35% in size; further: potency means the concentration at half of the fitted maximal effect
[3] = molecular target: Gonadotropin-releasing hormone receptor (Homo sapiens) (UniProt P30968); assay: Human gonadotropin-releasing hormone receptor (GnRHR) small molecule agonists, calcium flux assay in GnRHR-HEK293 cells (AID 1920063); further: nearly all actives have a fitted effect of over 35% in size; further: potency means the concentration at half of the fitted maximal effect
Chain of Gonadotropin-releasing hormone receptor (Homo sapiens) (P30968 whole entry, looked up): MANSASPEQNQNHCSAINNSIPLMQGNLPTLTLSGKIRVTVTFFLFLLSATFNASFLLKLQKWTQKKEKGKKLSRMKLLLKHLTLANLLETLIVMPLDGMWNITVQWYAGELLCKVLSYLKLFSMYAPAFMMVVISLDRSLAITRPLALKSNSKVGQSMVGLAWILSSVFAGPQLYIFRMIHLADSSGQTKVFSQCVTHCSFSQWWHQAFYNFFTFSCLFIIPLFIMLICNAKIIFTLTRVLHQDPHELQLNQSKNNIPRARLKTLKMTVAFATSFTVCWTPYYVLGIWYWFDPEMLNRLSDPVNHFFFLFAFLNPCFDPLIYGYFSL
Outline: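 GnRHR-HEK293, 1500 cells/well, 18 h 37 C/5% CO2; Ca dye 1 h 37 C; cpd pinned (DMSO), agonist mode; kinetic FL 480/540, 3 min, 1 s reads; 15 conc, n=3.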

[4] = molecular target: KiSS-1 receptor (Homo sapiens) (UniProt Q969F8); assay: Human kisspeptin (KISS1R) small molecule agonists, calcium flux assay in KISS1R-HEK293 cells (AID 1920064; active means well fitted curve in the direction sought with a large enough effect in the repeat runs; an effect the other way counts as inactive or inconclusive; further: potency means the concentration at half of the fitted maximal effect)
Chain of KiSS-1 receptor (Homo sapiens) (Q969F8 whole entry, looked up): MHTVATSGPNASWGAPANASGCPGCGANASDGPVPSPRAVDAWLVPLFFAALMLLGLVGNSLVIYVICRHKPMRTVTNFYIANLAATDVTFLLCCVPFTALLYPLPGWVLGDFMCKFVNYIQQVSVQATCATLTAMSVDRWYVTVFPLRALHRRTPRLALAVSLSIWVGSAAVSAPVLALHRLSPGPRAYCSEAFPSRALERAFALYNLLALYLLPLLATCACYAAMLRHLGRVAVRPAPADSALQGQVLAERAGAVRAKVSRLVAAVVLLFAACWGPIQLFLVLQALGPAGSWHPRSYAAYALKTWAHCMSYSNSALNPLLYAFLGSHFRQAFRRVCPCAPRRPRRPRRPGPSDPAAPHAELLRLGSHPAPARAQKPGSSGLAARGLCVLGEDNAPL
Outline: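 Stable human KISS1R HEK293 line; 18 h plating, 37 C/5% CO2; calcium dye 1 h 37 C; compound pin transfer; kinetic fluorescence Ex/Em 480/540, 3 min.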

[5] = G protein-coupled receptor (GPCR) small molecule agonists, calcium flux assay: HEK293 wild type cell line counter screen (AID 1920065); further: potency means the concentration at half of the fitted maximal effect
Outline: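 Kinetic fluorescence at Ex/Em 480/540, recorded every second over 3 min, served as the read-out after compound addition. Each compound was tested at 15 concentrations in triplicate on cells pre-loaded with calcium dye for 1 h.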

[6] = p53 small molecule agonists, cell-based qHTS assay with human liver microsomes (AID 1963577);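 further: p53 response element beta-lactamase reporter cells with liver microsomes plus NADPH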
Outline: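 HLM-supplemented p53RE-bla reporter assay: 16 h compound exposure at 37 C, microsomes and NADPH each 0.5 mg/mL final, read by fluorescence intensity.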

[7] = p53 small molecule agonists, cell-based qHTS assay with rat liver microsomes (AID 1963578)
Outline: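 Quantitative HTS of the Tox21 10K library: p53RE-bla cells, rat liver microsomes plus NADPH at 0.5 mg/mL final each, 16 h at 37 C, beta-lactamase fluorescence detection.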

[8] = p53 small molecule agonists, cell-based qHTS assay with human liver microsomes: qHTS cell viability counter screen (AID 1963579); further: nearly all actives have a fitted effect of over 45% in size; further: potency means the concentration at half of the fitted maximal effect
Outline: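 Viability of p53RE-bla cells is measured as CellTiter-Glo luminescence following a 16 h, 37 C incubation with compound, liver microsomes from human donors and NADPH.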

[9] = p53 small molecule agonists, cell-based qHTS assay with rat liver microsomes: qHTS cell viability counter screen (AID 1963580); further: nearly all actives have a fitted effect of over 45% in size; further: potency means the concentration at half of the fitted maximal effect
Outline: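 Viability is assessed in parallel with the p53 reporter read: HCT-116 p53RE-bla cells receive compounds plus rat microsomes and NADPH (0.5 mg/mL final apiece), incubate 16 h at 37 C, and then CellTiter-Glo luminescence is recorded.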

[10] = p53 small molecule agonists, cell-based qHTS assay: qHTS cell viability counter screen (AID 1963581); further: nearly all actives have a fitted effect of over 45% in size; further: potency means the concentration at half of the fitted maximal effect
Outline: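 HCT-116 p53RE-bla cells, 4,000/well, plated 5 h before compound pin transfer; 16 h at 37 C; bla substrate 2 h RT; then CellTiter-Glo, 30 min RT, luminescence.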

[11] = molecular target: 5-hydroxytryptamine receptor 2A (Homo sapiens) (UniProt P28223); assay: 5-hydroxytryptamine receptor 2A (HTR2A) small molecule antagonists, cell-based qHTS assay (AID 1963586); further: nearly all actives have a fitted effect of over 45% in size; further: potency means the concentration at half of the fitted maximal effect
Chain of 5-hydroxytryptamine receptor 2A (Homo sapiens) (P28223 whole entry, looked up): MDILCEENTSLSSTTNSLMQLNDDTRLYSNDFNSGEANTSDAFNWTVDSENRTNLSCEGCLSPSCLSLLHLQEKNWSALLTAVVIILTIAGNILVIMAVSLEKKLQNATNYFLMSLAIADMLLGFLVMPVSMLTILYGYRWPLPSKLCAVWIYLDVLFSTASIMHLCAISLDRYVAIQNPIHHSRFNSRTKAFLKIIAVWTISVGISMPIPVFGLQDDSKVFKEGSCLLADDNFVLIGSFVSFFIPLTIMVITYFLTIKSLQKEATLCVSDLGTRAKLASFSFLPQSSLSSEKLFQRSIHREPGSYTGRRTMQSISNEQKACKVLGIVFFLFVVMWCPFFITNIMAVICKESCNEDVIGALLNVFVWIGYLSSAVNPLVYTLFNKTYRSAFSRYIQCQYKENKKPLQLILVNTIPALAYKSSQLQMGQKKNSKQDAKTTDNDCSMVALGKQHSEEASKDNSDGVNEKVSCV
Outline: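 Antagonist-mode intracellular calcium assay: DOI (4 nM) added after 5 min compound pre-incubation at room temperature to dye-loaded HTR2A-CHO cells. Fluorescence followed for 3 min, sampled every second.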

[12] = molecular target: 5-hydroxytryptamine receptor 2A (Homo sapiens) (UniProt P28223); assay: 5-hydroxytryptamine receptor 2A (HTR2A) small molecule agonists, cell-based qHTS assay (AID 1963587); further: nearly all actives have a fitted effect of over 30% in size; further: potency means the concentration at half of the fitted maximal effect
Outline: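 CHO cells stably expressing human HTR2A, plated 18 h, loaded with calcium dye 1 h at 37 C. Agonist mode: compounds added and intracellular calcium fluorescence recorded kinetically for 2 min at 1 sec intervals.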

[13] = molecular target: Beta-2 adrenergic receptor (Homo sapiens) (UniProt P07550); assay: Adrenergic beta2 receptor (ADRB2) small molecule antagonists, cell-based qHTS assay (AID 1963592); further: nearly all actives have a fitted effect of over 50% in size; further: potency means the concentration at half of the fitted maximal effect; on activity change, negative = inhibition: series mostly up to about 92 µM
Chain of Beta-2 adrenergic receptor (Homo sapiens) (P07550 whole entry, looked up): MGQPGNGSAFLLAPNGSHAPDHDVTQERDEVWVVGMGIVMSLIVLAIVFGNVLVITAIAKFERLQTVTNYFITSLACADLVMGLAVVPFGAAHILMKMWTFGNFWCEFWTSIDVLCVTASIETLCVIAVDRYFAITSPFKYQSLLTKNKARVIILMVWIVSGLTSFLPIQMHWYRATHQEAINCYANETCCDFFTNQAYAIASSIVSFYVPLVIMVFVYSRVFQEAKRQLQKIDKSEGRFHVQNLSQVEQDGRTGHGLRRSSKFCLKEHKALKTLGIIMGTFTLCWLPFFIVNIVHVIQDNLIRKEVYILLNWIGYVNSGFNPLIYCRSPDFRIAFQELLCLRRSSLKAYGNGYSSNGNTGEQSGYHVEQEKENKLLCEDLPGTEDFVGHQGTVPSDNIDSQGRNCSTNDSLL
Outline: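 Cells (CHO, stable ADRB2 overexpression) incubated 18-20hr at 37C; compounds added from DMSO; agonist mix (1nM isoproterenol, 100uM IBMX, 25uM Ro-20-1724) added; 0.5hr RT; d2-cAMP and anti-cAMP-cryptate added; 1hr RT; 665/615 nm read.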

[14] = molecular target: D(2) dopamine receptor (Homo sapiens) (UniProt P14416); assay: Dopamine D2 receptor (DRD2) small molecule antagonists, cell-based qHTS assay (AID 1963595; active means well fitted inhibition curve with a large enough effect in the signal ratio in the repeat runs, with a control signal flat; the % refers to the signal ratio; further: potency means the concentration at half of the fitted maximal effect)
Chain of D(2) dopamine receptor (Homo sapiens) (P14416 whole entry, looked up): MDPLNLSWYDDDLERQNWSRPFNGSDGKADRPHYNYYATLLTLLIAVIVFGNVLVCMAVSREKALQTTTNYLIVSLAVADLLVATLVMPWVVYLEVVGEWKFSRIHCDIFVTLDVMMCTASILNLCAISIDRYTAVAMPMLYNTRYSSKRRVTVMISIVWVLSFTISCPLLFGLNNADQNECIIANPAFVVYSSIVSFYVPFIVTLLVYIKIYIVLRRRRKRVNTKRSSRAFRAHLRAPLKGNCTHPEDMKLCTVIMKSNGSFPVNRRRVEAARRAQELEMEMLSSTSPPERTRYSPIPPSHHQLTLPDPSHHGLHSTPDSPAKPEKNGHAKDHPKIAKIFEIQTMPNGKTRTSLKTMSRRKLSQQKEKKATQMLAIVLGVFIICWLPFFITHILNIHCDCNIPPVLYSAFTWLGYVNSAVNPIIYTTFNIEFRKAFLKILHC
Outline: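 Readout: HTRF cAMP, cAMP-d2 competing with cellular cAMP for anti-cAMP cryptate, read after 1 h. Cells: DRD2-HEK293. Conditions: 0.1 mM Ro20-1724, 12 nM quinpirole, 200 nM NKH477, 30 min RT.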

[15] = molecular target: Muscarinic acetylcholine receptor M1 (Homo sapiens) (UniProt P11229); assay: Cholinergic receptor muscarinic 1 (CHRM1) small molecule agonists, cell-based qHTS assay (AID 1963589); further: nearly all actives have a fitted effect of over 35% in size
Chain of Muscarinic acetylcholine receptor M1 (Homo sapiens) (P11229 whole entry, looked up): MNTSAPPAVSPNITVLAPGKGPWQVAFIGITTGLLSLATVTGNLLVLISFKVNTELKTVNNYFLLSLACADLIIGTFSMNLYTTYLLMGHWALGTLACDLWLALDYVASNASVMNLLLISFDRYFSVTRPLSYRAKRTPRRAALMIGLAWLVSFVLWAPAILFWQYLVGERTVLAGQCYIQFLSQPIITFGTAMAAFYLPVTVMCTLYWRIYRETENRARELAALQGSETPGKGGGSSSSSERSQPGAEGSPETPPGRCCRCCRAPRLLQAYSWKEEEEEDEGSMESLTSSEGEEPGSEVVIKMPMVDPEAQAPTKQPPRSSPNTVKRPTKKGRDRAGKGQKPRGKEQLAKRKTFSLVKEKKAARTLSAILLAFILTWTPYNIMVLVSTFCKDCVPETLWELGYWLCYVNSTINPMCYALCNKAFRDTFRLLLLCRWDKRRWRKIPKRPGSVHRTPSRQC
Outline: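 Human M1 in stable CHO line; 18 h plating, 1 h dye load 37 C; cpd added (agonist mode); Ca2+ fluorescence kinetic read, 1 s intervals; 15 conc, 3 runs.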

[16] = cAMP Responsive Elements (CRE) small molecule antagonists, cell-based qHTS assay (AID 1963591; active means well fitted inhibition curve with a large enough effect in the signal ratio in the repeat runs, not every such curve was filed as active; the % refers to the signal ratio)
Outline: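 Beta-lactamase reporter read by FRET substrate (LiveBLAzer B/G) after 2 h at room temperature. CRE-bla HEK293T cells had received compound plus 0.25 uM (final) NKH477 for 3 h at 37 °C.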

[17] = p53 small molecule agonists, cell-based qHTS assay (AID 1963582; active means well fitted activation curve with a large enough effect in the signal ratio in the repeat runs, not every such curve was filed as active; the % refers to the signal ratio)
Outline: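 Reporter line: p53RE-bla. Pre-incubation 5 h, 37 C, 5% CO2; compound (DMSO, pin tool) 16 h, 37 C; B/G FRET substrate 2 h RT; fluorescence intensity read.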

[18] = molecular target: Muscarinic acetylcholine receptor M1 (Homo sapiens) (UniProt P11229); assay: Cholinergic receptor muscarinic 1 (CHRM1) small molecule antagonists, cell-based qHTS assay (AID 1963588); further: nearly all actives have a fitted effect of over 40% in size
Outline: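 CHRM1-CHO calcium-flux assay, antagonist mode. Cells were seeded 18 h, dye-loaded 1 h at 37 C and given compound for 5 min at RT, then acetylcholine was added at 50nM. FDSS fluorescence was read 3 min; 15 concentrations, three runs.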

[19] = cAMP Responsive Elements (CRE) small molecule agonists, cell-based qHTS assay (AID 1963590)
Outline: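 HEK 293T CRE-bla, 2,000 cells/well, 18 h preincubation 37 C/5% CO2; cpds (DMSO) pinned, 3 h; LiveBLAzer B/G FRET substrate, 2 h RT.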

[20] = molecular target: D(2) dopamine receptor (Homo sapiens) (UniProt P14416); assay: Dopamine D2 receptor (DRD2) small molecule agonists, cell-based qHTS assay (AID 1963594); further: nearly all actives have a fitted effect of over 35% in size
Outline: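 HEK293 cells stably expressing human DRD2, pre-treated with PDE inhibitor Ro20-1724 (0.1 mM final) and compound 10 min at room temperature, then stimulated with NKH477 (200nM […]) for 30 min. cAMP read by HTRF (665/620 nm).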

## C=C(C)C(=O)[O][Sn]([CH2]CCC)([CH2]CCC)[CH2]CCC
[1]
  Potency: 0.306 µM (active)
[2]
  Potency: 0.433 µM (active)
[3]
  Potency: 15.5 µM (active)
[4]
  Potency: 11 µM (active)
[5]
  Potency: 34.7 µM (active)
[6]
  Potency: inactive
[7]
  Potency: inactive
[8]
  Potency: 14.5 µM (active)
[9]
  Potency: 3.24 µM (active)
[10]
  Potency: 3.63 µM (active)
[11]
  Potency: 1.88 µM (active)
[12]
  Potency: 9.77 µM (active)
[13]
  Potency: 1.09 µM (active)
[14]
  Potency: 2.43 µM (active)

## O=C(O)C(F)(F)C(F)(F)C(F)(F)C(F)(F)C(F)(F)C(F)(F)C(F)(F)C(F)(F)C(F)(F)F
[1]
  Potency: inactive
[2]
  Potency: inactive
[3]
  Potency: inactive
[4]
  Potency: inactive
[5]
  Potency: inactive
[6]
  Potency: inactive
[7]
  Potency: inactive
[8]
  Potency: inactive
[9]
  Potency: inactive
[10]
  Potency: inactive
[11]
  Potency: inactive
[12]
  Potency: inactive
[15]
  Potency: inactive
[16]
  Potency: inactive
[13]
  Potency: inactive
[14]
  Potency: inactive

## CC(Cc1ccccc1)NCCCCl (configuration not stated)
[1]
  Potency: inactive
[2]
  Potency: inactive
[3]
  Potency: inactive
[4]
  Potency: inactive
[5]
  Potency: inactive
[6]
  Potency: inactive
[7]
  Potency: inactive
[8]
  Potency: inactive
[9]
  Potency: inactive
[17]
  Potency: inactive
[12]
  Potency: inactive
[18]
  Potency: inactive
[15]
  Potency: inactive
[19]
  Potency: inactive
[16]
  Potency: inactive
[13]
  Potency: inactive
[20]
  Potency: inactive
[14]
  Potency: inactive

## Fc1ccc(C(OCCN2CCN(CCCc3ccccc3)CC2)c2ccc(F)cc2)cc1
[1]
  Potency: 13.3 µM (active)
[2]
  Potency: inactive
[3]
  Potency: inactive
[4]
  Potency: inactive
[5]
  Potency: inactive
[6]
  Potency: inactive
[7]
  Potency: inactive
[8]
  Potency: inactive
[9]
  Potency: inactive
[10]
  Potency: inactive
[11]
  Potency: 1.3 µM (active)
[12]
  Potency: inactive
[18]
  Potency: inactive
[13]
  Potency: 29.8 µM (active)
[20]
  Potency: inactive
[14]
  Potency: 26.6 µM (active)

## Oc1ccccc1Br
[1]
  Potency: inactive
[2]
  Potency: inactive
[3]
  Potency: inactive
[4]
  Potency: inactive
[5]
  Potency: inactive
[6]
  Potency: inactive
[7]
  Potency: inactive
[8]
  Potency: inactive
[9]
  Potency: inactive
[17]
  Potency: inactive
[11]
  Potency: inactive
[12]
  Potency: inactive
[18]
  Potency: inactive
[15]
  Potency: inactive
[19]
  Potency: inactive
[13]
  Potency: inactive
[20]
  Potency: inactive
[14]
  Potency: inactive

## CC1=C(C(=O)O)N2C(=O)[C@@H](N)[C@H]2SC1
[1]
  activity change, negative = cytotoxicity: 0.0817% [at 19 µM]
[2]
  activity, positive = activation: -0.189% [at 19 µM]
[3]
  activity change: 0.673% [at 11.8 µM, active compounds read high]
[4]
  activation: 0.11% [at 15.8 µM]
[5]
  activation: -0.375% [at 11.8 µM]
[6]
  activation: -0.214% [at 13.5 µM]
[7]
  activation: -0.0529% [at 13.6 µM]
[8]
  activity change, negative = cytotoxicity: 0.455% [at 13.5 µM]
[9]
  activity change, negative = cytotoxicity: 4.3e-05% [at 13.5 µM]
[17]
  activation: 0.428% [at 13.5 µM]
[11]
  activity, negative = inhibition: 25.1% [at 12.7 µM]
[12]
  activation: 1.93% [at 15.9 µM]
[18]
  activity, negative = inhibition: -6.26% [at 12.6 µM]
[15]
  activation: 0% [at 15.8 µM]
[19]
  activation: -0.165% [at 19 µM]
[13]
  activity change, negative = inhibition: 2.77% [at 19 µM]
[20]
  activation: -15.4% [at 19 µM]
[14]
  activity change, negative = inhibition: -2.19% [at 18.9 µM]

## CC(C)(c1ccc(O)c(-c2ccccc2)c1)c1ccc(O)c(-c2ccccc2)c1
[1]
  Potency: 13.7 µM (active)
[2]
  Potency: inactive
[3]
  Potency: inactive
[4]
  Potency: inactive
[5]
  Potency: inactive
[6]
  Potency: inactive
[7]
  Potency: inactive
[8]
  Potency: 18.2 µM (active)
[9]
  Potency: 20.4 µM (active)
[10]
  Potency: 20.4 µM (active)
[11]
  Potency: 18.8 µM (active)
[12]
  Potency: inactive
[18]
  Potency: inactive
[20]
  Potency: inactive

## Oc1ccc(C2(c3ccc(O)cc3)c3ccccc3-c3ccccc32)cc1
[1]
  Potency: 30.6 µM (active)
[2]
  Potency: 0.969 µM (active)
[3]
  Potency: inactive
[4]
  Potency: inactive
[5]
  Potency: inactive
[6]
  Potency: inactive
[7]
  Potency: inactive
[8]
  Potency: 32.4 µM (active)
[10]
  Potency: 45.8 µM (active)
[11]
  Potency: inactive
[12]
  Potency: inactive
[18]
  Potency: inactive
[13]
  Potency: inactive
